From PubChem
This is a sample that favours compounds with a hit; in the whole collection about 4% have one here.
Peg3 prom inh – Peg3 promoter-driven luciferase inhibitors, primary screen, cell-based, HeLa, luciferase luminescence. HeLa PEG-Prom luciferase reporter, overnight. 1.7% of 360,000 active. inhibition, % at 20 µM. AID 588405, 2011;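 active means inhibition of at least 50% at 20 µM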
CF NFkB block – inhibitors of PAF-induced NF-kB signaling, primary screen, cell-based, GFP fluorescence, uHTS | KKLEB NF-kB-GFP reporter, GFP fluorescence overnight | 0.86% of 360,000 active | inhibition, % at 5 µM;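 active means at least 50% inhibition at 5 µM, scaled per plate between neutral and stimulator controls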;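 further: PAF is a Pseudomonas aeruginosa culture filtrate used as stimulus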
TROY NFkB inh – inhibitors of TROY-driven NF-kB signaling, primary screen, Q293 LMP1-TROYcd cells, NF-kB luciferase, uHTS | 0.98% of 360,000 active | Q293 LMP1-TROYcd NF-kB luciferase reporter, 4 h | inhibition, % at 10 µM;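 active means compounds whose plate-normalised and pattern-corrected inhibition of the luciferase reporter signal at the single screening dose is 50% or more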
KKLEB cytotox – cytotoxicity in KKLEB CF airway cells, primary screen, cytotoxicity control for CF NF-kB inhibitor project, cell-based, uHTS, fluorescence assay plates; 0.36% of 360,000 active; KKLEB CF airway cells viability, ATPlite luminescence, overnight; hits give low values; cells stimulated with P. aeruginosa culture filtrate; activity change (cytotoxicity), % at 5 µM;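 active means corrected activity change at or below -50% at 5 µM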
TWEAK-Fn14 inh – inhibitors of TWEAK-Fn14 signaling, primary screen, luciferase reporter cells, uHTS; inhibition, % at 10 µM; 2% of 360,000 active; TWEAK-stimulated Fn14 reporter cells, luciferase luminescence, 8 h; in the data active means inhibition above about 50%
HIF-2a inh – HIF-2a reporter inhibitors, primary screen, luminescence, 786-0 RCC cells; 786-0 RCC cells HIF-2a reporter, luciferase luminescence, overnight; inhibition, % at 18.8 µM; 0.72% of 360,000 active;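 active means inhibition of the luminescence signal of 40% or more relative to plate controls, in a single-dose primary screen at 18.75 µM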
Of the large screens only hits and unclear results are named; the others gave an inactive call.

N#Cc1cc2cc3c(cc2nc1SCC(=O)N1CCCC1)OCCO3	TROY NFkB inh 51
CCSc1nnc([C@H](Cc2ccccc2)NC(=O)OC(C)(C)C)o1	none
O=C(N/N=C/c1c[nH]c2ccccc12)c1sc2ccccc2c1Cl	none
Cc1ccccc1-c1cc(C(=O)Nc2sc(C(=O)OC(C)C)c(C)c2C#N)c2ccccc2n1	CF NFkB block 56, TROY NFkB inh 58, KKLEB cytotox -54, TWEAK-Fn14 inh 62
O=C(CSc1nc2ccccc2c(=O)n1Cc1ccco1)c1ccc(F)cc1	TROY NFkB inh 64.4, TWEAK-Fn14 inh 57.7
CCCCCCCCCCOC(=O)Cn1c(COc2ccccc2)[n+](C)c2ccccc21	Peg3 prom inh 100.0, CF NFkB block 71.2, KKLEB cytotox -61.8, TWEAK-Fn14 inh 70.3
CS(=O)(=O)c1ccc(Cl)c(NC(=O)CSc2nc3ccccc3c(=O)n2Cc2ccco2)c1	KKLEB cytotox -54.3
O=C(Nc1ccc(F)cc1)C(CCc1ccccc1)N1CCN(Cc2c(F)cccc2Cl)CC1 (configuration not stated)	none (no result: Peg3 prom inh, CF NFkB block, TROY NFkB inh, KKLEB cytotox, TWEAK-Fn14 inh)
Cc1cc(C(=O)NNC(=O)c2ccccc2F)c2ccccc2n1	none
O=C(O)CCCCCN1C(=O)/C(=C\c2cn(-c3ccccc3)nc2-c2cccs2)SC1=S	CF NFkB block 58.6
COc1ccc(CC(=O)NCCc2ccc(OC)c(OC)c2)cc1	Peg3 prom inh 52
O=C(CCn1c(=S)oc2ccccc21)N1CCCCC1	none
CC1=C(C(=O)N(C(C)C)C(C)C)CC(CC(=O)NCc2ccco2)C(=O)N1CCC1=CCCCC1 (configuration not stated)	none
Nc1nc(CSc2nc3ccccc3s2)nc(N2CCOCC2)n1	none
O=C(Oc1cccc(Nc2ncnc3ccccc23)c1)c1ccccc1Cl	TROY NFkB inh 59, TWEAK-Fn14 inh 82
COc1ccc(S(=O)(=O)N2CCN(C(=O)CNC(=O)c3ccc4c(c3)OCO4)CC2)cc1	none
Clc1ccc(-c2nnc(-c3ccccc3)o2)c(Cl)c1	TWEAK-Fn14 inh 63.5
CC1CC2(C)C(=CC1=O)CCC1C2C(O)CC2(C)C1CCC2(O)C(=O)CO (configuration not stated)	CF NFkB block 67
CC(=O)C1CCC2C3CC=C4CC(SC(=N)N)CCC4(C)C3CCC12C (configuration not stated)	Peg3 prom inh 97.0
COC(=O)[C@]12CCCCC=C1N(Cc1ccc3c(c1)OCO3)C(=O)[C@H](CC(=O)NCc1ccccc1)C2	none (no result: Peg3 prom inh, CF NFkB block, TROY NFkB inh, KKLEB cytotox, TWEAK-Fn14 inh)
CCN(CC)C(=O)CSc1nc(-c2ccc(C)cc2)nc2c1COC(C)(C)C2	TROY NFkB inh 58, TWEAK-Fn14 inh 58
Oc1ccc(C[C@@H]2CNCCN2CCCCC2CCCCC2)cc1	Peg3 prom inh 94
Cc1ccc2nc(C(Cl)(Cl)Cl)nc(N/N=C/c3ccncc3)c2c1	none
COc1ccccc1N=C(C)C1=C(O)CC(c2ccccc2)CC1=O (configuration not stated)	CF NFkB block 52.7
COC(=O)c1cc([N+](=O)[O-])c(C)c(C)n1	none
C(C#CCCCCCCCCC[n+]1ccccc1)#CCCCCCCCCC[n+]1ccccc1	Peg3 prom inh 105, CF NFkB block 53, TWEAK-Fn14 inh 90
O=C(Nc1cccc(Cl)c1)Nc1nc(-c2ccc(Cl)cc2)cs1	none (no result: TROY NFkB inh)
COc1ccc(N(CC(=O)N2CCN(Cc3ccccc3)CC2)S(C)(=O)=O)c(OC)c1	none
Cc1ccc(C)c(N2CCN(C(=O)c3cc4c(C)nc5ccccc5c4o3)CC2)c1	TROY NFkB inh 52
Cc1nc2c(cnn2-c2ccccc2Cl)c(=O)n1-c1ccc(N2CCC(C)CC2)cc1	none
Cc1cccc(S(=O)(=O)N2C[C@@H](O)COC[C@@H]3O[C@H](CC(=O)NCCCN4CCOCC4)CC[C@H]32)c1	none (no result: Peg3 prom inh, CF NFkB block, TROY NFkB inh, KKLEB cytotox, TWEAK-Fn14 inh)
COc1cc(/C=N/Nc2ccc3ccccc3c2)ccc1OC(=O)c1ccco1	TWEAK-Fn14 inh 51
CCS(=O)(=O)c1cc([N+](=O)[O-])c(Sc2ccccc2NC(C)=O)s1	TROY NFkB inh 68.4, TWEAK-Fn14 inh 61.3
CC(C)(C)C(=O)Nc1ccc(N=Nc2ccccc2)cc1	TROY NFkB inh 83
Cc1ccccc1OCC(O)Cn1c(=N)n(Cc2ccccc2)c2ccccc21 (configuration not stated)	Peg3 prom inh 110.4
CCc1ccc(N2CC(C(=O)N/N=C/c3ccccc3)CC2=O)cc1 (configuration not stated)	none
C=CCn1c(O)c(C2=c3ccccc3=NC2=O)s/c1=N/c1nccs1	none
CCNC(=S)Nc1ccc2cn[nH]c2c1	none
COc1ccc2c(c1)c(C(C)=O)c(C)n2CCc1ccccc1	TWEAK-Fn14 inh 68.6
Clc1cc(Br)ccc1OCCCNCc1ccccc1	Peg3 prom inh 55.6
COc1ccc(CNC(=O)c2ccc3ccccc3n2)cc1OC	TWEAK-Fn14 inh 54
O=C(CCNC(=O)C1CCN(S(=O)(=O)c2ccc(F)cc2)CC1)NCc1ccccc1	none
CC(NC(=O)C(C)N1c2cccc3cccc(c23)S1(=O)=O)c1ccccc1 (configuration not stated)	none
O=C(Cc1cccs1)Nc1nc2c(ccc3ccccc32)s1	TWEAK-Fn14 inh 50
CN(C)c1ccc(C(=S)Nc2ccccc2)cc1	TROY NFkB inh 82, TWEAK-Fn14 inh 95
COc1ccc(Cc2c(-c3ccco3)nc3c(C)cc(Br)cn23)c(C)c1	none
Cc1n[nH]c(=O)n(N=Cc2c[nH]c3ccccc23)c1=O	none
COc1ccc(N(Cc2cc3ccccc3[nH]c2=O)S(=O)(=O)c2ccc(OC)cc2)cc1	none
CC(C)[C@H](NC(=O)OC(C)(C)C)c1cc(C(=O)NC2CC2)c(N)s1	none (no result: Peg3 prom inh, CF NFkB block, TROY NFkB inh, KKLEB cytotox, TWEAK-Fn14 inh)
CN(C)CCNC=C(C(=O)Nc1ccc(Cl)cc1Cl)C(=O)Nc1ccc(Cl)cc1Cl	Peg3 prom inh 91.0, TROY NFkB inh 54.5
O=C(Cc1coc2cc(O)ccc12)NNC(=O)c1cccs1	none
CCOC(=O)C1(C)CCN1C(=O)c1cc(C)oc1C (configuration not stated)	none
CC(C)CN1C(=O)C(=O)N(CC(=O)N2CCN(c3ccccc3)CC2)C1=O	none
COc1ccc(CCC(=O)NNC(=S)NCc2ccc(F)cc2)cc1	none
CCOC(=O)COc1ccc(Br)cc1/C=C/c1[nH]c(=O)[nH]c(=O)c1[N+](=O)[O-]	TWEAK-Fn14 inh 62.0
Cc1nc(NC2=NCN(Cc3cccnc3)CN2)nc2ccccc12	none
COc1ccc(-c2cc3c(=O)n(CC(=O)NCCCN4CCC(N5CCCCC5)CC4)ncn3n2)cc1	none
Cc1ccccc1N1CCN(C2CCCN(C(=O)c3ccnn3C)C2)CC1 (configuration not stated)	none
CCc1nc(Nc2cccc(O)c2)c2oc3ccccc3c2n1	Peg3 prom inh 57.0, TROY NFkB inh 75.7, TWEAK-Fn14 inh 70.0
CC1=CC(=O)c2ccccc2C1=O	CF NFkB block 62
O=C(Nc1ccc2c(c1)OCCO2)C(c1cc2ccccc2o1)N1CCN(C/C=C/c2ccccc2)CC1 (configuration not stated)	TROY NFkB inh 83, TWEAK-Fn14 inh 86
